PubChem BioAssay (EPA / NIEHS)
Records with an inconclusive call do not appear. A structure can be active in one record and inactive in another. The source made the active and inactive calls. Rule for the calls, unless noted: active = hit-call score of the fitted dose curve at least 0.9, where 1 is the maximum; inactive = score below 0.9.

What was measured:
[1] = CCTE_Shafer_MEA_dev_active_electrodes_number: CCTE's Neural Network Formation Assay for Number of Active Electrodes, Shafer Lab (AID 2284040; active = hit-call score of the fitted dose curve at least 0.9, where 1 is the maximum;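 for AC50: potency for loss of active electrodes versus DMSO so lower counts are hits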)
Method in brief: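 Rat cortical primary cultures, 1.5 x 10^5 cells/well, PEI-coated MEA, laminin drop. Continuous exposure DIV 0–12; full media/compound change DIV 5, 9. Readout: electrodes with mean firing ≥5 spikes/min; AUC across days; loss vs DMSO.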

[2] = CCTE_Shafer_MEA_dev_burst_rate: CCTE's Neural Network Formation Assay for Burst Rate, Shafer Lab (AID 2284042)
Method in brief: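 Exposure ran continuously over 12 days of network development in rat cortical cultures, with compound refreshed during full media changes on DIV 5 and 9. Single-electrode bursts per recording time, well-mean over active electrodes, trapezoidal AUC across days 5–12, fitted downward relative to DMSO.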

[3] = CCTE_Shafer_MEA_dev_bursting_electrodes_number: CCTE's Neural Network Formation Assay for Number of Bursting Electrodes, Shafer Lab (AID 2284043; active = hit-call score of the fitted dose curve at least 0.9, where 1 is the maximum;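 for AC50: potency is for loss of bursting electrodes relative to DMSO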)
Method in brief: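 Primary rat cortical neurons plated on 16-electrode MEA wells, exposed from day 0 with compound renewed at DIV 5 and 9. Electrodes bursting ≥1 burst per 2 min counted on days 5, 7, 9 and 12; trapezoidal AUC across days, fitted for loss versus DMSO.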

[4] = CCTE_Shafer_MEA_dev_per_burst_interspike_interval: CCTE's Neural Network Formation Assay for Burst Interspike Interval, Shafer Lab (AID 2284044);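 note: mean spike spacing inside bursts as AUC over recordings on days 5 7 9 12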
Method in brief: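 Developmental network-formation MEA in primary rat cortical cultures with exposure spanning days 0–12. Within-burst ISI is averaged per well and integrated across recording days by area under the curve, with DMSO as negative control baseline.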

[5] = CCTE_Shafer_MEA_dev_burst_duration_mean: CCTE's Neural Network Formation Assay for Mean Burst Duration, Shafer Lab (AID 2284045);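 for AC50: curve fitted for loss meaning shorter burst duration than DMSO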
Method in brief: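 Primary rat cortical neurons on 48-well 16-electrode MEA plates, exposed from day 0 with renewal at DIV 5 and 9; spontaneous activity recorded on days 5, 7, 9, 12. Well-mean burst duration across bursting electrodes, collapsed as trapezoidal AUC; DMSO baseline.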

[6] = CCTE_Shafer_MEA_dev_interburst_interval_mean: CCTE's Neural Network Formation Assay for Mean Interburst Interval, Shafer Lab (AID 2284046);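 note: well-mean interburst interval of bursting electrodes as AUC over four recording days; curve fitted for decrease in interburst interval relative to DMSO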
Method in brief: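 Primary rat cortical neurons on PEI-coated 48-well MEA plates (laminin added with cells at plating) (16 electrodes/well), exposed from plating day 0 with renewal at DIV 5 and 9. Mean inter-burst interval averaged over bursting electrodes, AUC across days 5, 7, 9, 12; DMSO baseline.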

[7] = CCTE_Shafer_MEA_dev_inter_network_spike_interval_mean: CCTE's Neural Network Formation Assay for Mean Inter-network Spike Interval, Shafer Lab (AID 2284047)
Method in brief: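 Mean time between consecutive network-spike peaks, recorded extracellularly (adaptive spike detection) on DIV 5, 7, 9 and 12, summarized as trapezoidal AUC. Rat cortical cultures on MEAs dosed continuously days 0–12, re-dosed at feeds; loss-of-signal fit relative to DMSO.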

[8] = CCTE_Shafer_MEA_dev_network_spike_number: CCTE's Neural Network Formation Assay for Number of Network Spikes, Shafer Lab (AID 2284048);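 for AC50: fit as a loss of signal meaning fewer network spikes than DMSO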
Method in brief: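 Primary rat cortical neurons on PEI/laminin 48-well MEA plates, dosed from plating day 0 for 12 days, renewed at DIV 5 and 9. Network spike counts recorded DIV 5, 7, 9, 12, collapsed as trapezoidal AUC; DMSO baseline.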

[9] = CCTE_Shafer_MEA_dev_network_spike_peak: CCTE's Neural Network Formation Assay for Mean Number of Electrodes in Network Spike, Shafer Lab (AID 2284049);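 for AC50: fitted for loss of signal meaning fewer electrodes in network spikes than DMSO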
Method in brief: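 Network-spike peak electrode count from recordings on days 5, 7, 9 and 12 was combined as trapezoidal area under the curve. Rat cortical cultures were treated continuously from plating, with compound renewed at each feed (DIV 5, 9); fits versus DMSO.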

DIO2 (gene 1734) = assay: CCTE_GLTED_hDIO2: CCTE's human Deiodinase 2 (DIO2) Inhibition Assay, Great Lakes Toxicology and Ecology Division (GLTED) Lab (AID 2284050; active = hit-call score of the fitted dose curve at least 0.9, where 1 is the maximum)
Method in brief: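 Cell-free human DIO2 enzyme was incubated with test chemical for 3 h; iodide liberated from substrate was then quantified by the Sandell-Kolthoff reaction (absorbance), run in triplicate. Loss of signal versus DMSO baseline indicated inhibition.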

[10] = CCTE_Shafer_MEA_dev_spike_duration_mean: CCTE's Neural Network Formation Assay for Mean Spike Duration, Shafer Lab (AID 2284051);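 note: mean network spike duration pooled as area under curve over DIV 5 to 12 recordings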;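 for AC50: potency for a decrease in mean network spike duration versus DMSO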
Method in brief: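 Spontaneous activity was recorded on days 5, 7, 9 and 12 from rat cortical cultures grown on microelectrode arrays and dosed continuously from day 0, with media and compound renewed after the DIV 5 and 9 recordings. Network-spike duration was collapsed by area under the curve.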

[11] = CCTE_Shafer_MEA_dev_per_network_spike_spike_number_mean: CCTE's Neural Network Formation Assay for Mean Number of Spikes in a Network Spike, Shafer Lab (AID 2284053);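 for AC50: fitted as decrease in spikes per network spike relative to DMSO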
Method in brief: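 Mean spike count within each network spike, taken in a 0.05 s window at its peak, was recorded on days 5, 7, 9 and 12 and integrated as trapezoidal area under the curve. Rat cortical cultures on MEA plates received continuous compound from day 0, refreshed at medium changes on DIV 5 and 9.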

[12] = CCTE_Shafer_MEA_dev_per_network_spike_spike_percent: CCTE's Neural Network Formation Assay for Percent of Spikes in a Network Spike, Shafer Lab (AID 2284054)
Method in brief: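 Rat primary cortical neurons were grown on 48-well MEA plates (16 electrodes/well), exposed from plating day 0 through day 12, with treatment renewed on DIV 5 and 9. Percent of spikes within 0.05 s network-spike peaks was measured, summarised as AUC across days 5, 7, 9, 12.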

[13] = CCTE_Shafer_MEA_dev_LDH: CCTE's Lactate Dehydrogenase Assay for Cytotoxicity in the Neural Network Formation Assay, Shafer Lab (AID 2284068; active = hit-call score of the fitted dose curve at least 0.9, where 1 is the maximum;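 note: exposure for twelve days from plating with re-dosing on DIV 5 and 9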)
Method in brief: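 Primary rat cortical neurons were cultured on PEI-coated MEA plates and exposed from plating through day 12, with compound renewed at medium changes on DIV 5 and 9. LDH activity was read spectrophotometrically; loss of signal versus DMSO indicates reduced viability.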

[14] = CCTE_Shafer_MEA_dev_AB: CCTE's Alamar Blue Assay for Cytotoxicity in the Neural Network Formation Assay, Shafer Lab (AID 2284083; active = hit-call score of the fitted dose curve at least 0.9, where 1 is the maximum;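 note: resazurin reduction fluorescence as viability of cultured neurons; twelve days of exposure from plating with re-dosing on DIV 5 and 9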)
Method in brief: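 Resazurin fluorescence, relative to DMSO, gauges viability after twelve days of exposure that began at plating of rat cortical neurons (1.5 x 10^5 cells/well, 48-well MEA); treatment renewed with full medium exchange on DIV 5 and 9.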

[15] = CCTE_Shafer_MEA_acute_AB: CCTE's Alamar Blue Assay for Cytotoxicity in the Neural Acute Assay, Shafer Lab (AID 2284069; active = hit-call score of the fitted dose curve at least 0.9, where 1 is the maximum;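 note: active compounds lower the viability signal compared with DMSO wells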)
Method in brief: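 Resazurin reduction (CellTiter Blue, 1:6 in fresh medium) read at ex 544/em 590 nm marks viability loss relative to DMSO. Cells: primary rat cortical neuron networks on microelectrode arrays, treated after baseline recording at 13 or 15 days in vitro.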

DIO3 (gene 1735) = assay: CCTE_GLTED_hDIO3: CCTE's human Deiodinase 3 (DIO3) Inhibition Assay, Great Lakes Toxicology and Ecology Division (GLTED) Lab (AID 2284055; active = hit-call score of the fitted dose curve at least 0.9, where 1 is the maximum;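 note: potency is for inhibition seen as loss of released iodide signal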)
Method in brief: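 Cell-free assay with human DIO3 enzyme produced by adenovirus expression; enzyme incubated with test chemical for 3 hours. Liberated iodide then measured by Sandell-Kolthoff absorbance; loss of signal versus DMSO baseline indicates inhibition, run in triplicate.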

[16] = target: Estrogen receptor (Homo sapiens) (UniProt P03372); assay: CCTE_Deisenroth_AIME_384WELL_LUC_Shift: CCTE's 384-well Estrogen Receptor Transactivation Assay with AIME metabolic competence data shift (ERTA luciferase; difference in metabolism positive and negative), Deisenroth Lab (AID 2284041);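 note: shift is response with S9 minus without S9 so positive means metabolism raised ER signal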
Method in brief: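 Chemicals (0.002–200 uM, 10 points) pre-incubated 2 h with alginate-encapsulated induced male Sprague Dawley rat liver S9 or S9-free, then medium applied 24 h to VM7Luc4E2 cells; luciferase. Endpoint is per-concentration difference, S9-positive minus negative.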

Measured: AC50

Sequence of Estrogen receptor (Homo sapiens) (P03372 whole entry, looked up): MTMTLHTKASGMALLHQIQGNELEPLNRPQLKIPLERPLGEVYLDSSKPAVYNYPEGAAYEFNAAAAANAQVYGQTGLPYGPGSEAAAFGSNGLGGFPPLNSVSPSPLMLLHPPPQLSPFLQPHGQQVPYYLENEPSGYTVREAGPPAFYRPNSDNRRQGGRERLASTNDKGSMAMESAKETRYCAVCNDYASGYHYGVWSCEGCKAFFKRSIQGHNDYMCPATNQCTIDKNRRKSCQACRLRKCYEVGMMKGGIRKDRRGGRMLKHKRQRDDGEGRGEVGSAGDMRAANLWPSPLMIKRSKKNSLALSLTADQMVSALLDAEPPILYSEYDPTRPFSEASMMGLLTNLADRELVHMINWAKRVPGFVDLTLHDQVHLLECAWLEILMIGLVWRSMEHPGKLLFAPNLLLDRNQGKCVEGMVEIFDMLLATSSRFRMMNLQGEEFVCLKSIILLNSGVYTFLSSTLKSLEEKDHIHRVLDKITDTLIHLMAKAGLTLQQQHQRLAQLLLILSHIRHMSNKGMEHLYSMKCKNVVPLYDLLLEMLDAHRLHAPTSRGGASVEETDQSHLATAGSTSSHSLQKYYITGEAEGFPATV

O=P(O)(O)CCC(F)(F)C(F)(F)C(F)(F)C(F)(F)C(F)(F)C(F)(F)C(F)(F)C(F)(F)F
active: [1] 4.18 µM | [3] 2.39 µM | [6] 8.6 µM | [8] 4.29 µM | [9] 4.22 µM | DIO2 (gene 1734) 146 µM | [10] 7.74 µM | [11] 4.23 µM | [12] 5.38 µM | [13] 8.87 µM | [14] 8.79 µM
inactive: [2] | [4] | [5] | [7]

CC(=O)Nc1ccc(O)cc1
active: [3] 0.0824 µM | [5] 22.5 µM
inactive: [1] | [2] | [3] | [4] | [5] | [6] | [7] | [8] | [9] | [10] | [11] | [12] | [13] | [15] | [14]

O=C(O)C(F)(F)OC(F)(F)C(F)(F)OC(F)(F)C(F)(F)OC(F)(F)C(F)(F)C(F)(F)C(F)(F)F
active: DIO2 (gene 1734) 60.5 µM | DIO3 (gene 1735) 37.1 µM
not listed: [3] | [15] | [16]
inactive: all other assays above

O=CC(F)(F)C(F)(F)C(F)(F)F
not listed: DIO2 (gene 1734) | [13] | [15] | DIO3 (gene 1735) | [16]
inactive: all other assays above

O=C(O)CCC(F)(F)C(F)(F)C(F)(F)C(F)(F)C(F)(F)F
not listed: [1] | DIO2 (gene 1734) | [14] | [15] | DIO3 (gene 1735) | [16]
inactive: all other assays above

CCCCc1oc2ccccc2c1C(=O)c1cc(I)c(OCCN(CC)CC)c(I)c1
inactive: [15]

CCCCc1ccc2ccccc2c1S(=O)(=O)O
inactive: [16]

O=C(F)C(F)(F)C(F)(F)C(F)(F)C(=O)F
not listed: DIO2 (gene 1734) | [13] | [15] | DIO3 (gene 1735) | [16]
inactive: all other assays above

OCC(CO)(CBr)CBr
inactive: [15]
